13 molecules from PubChem BioAssay can be followed below.

Molecules are shown by their SMILES. Several values for one entry are separate records, joined by “and”; a condition that tells them apart may be missing. Equal values may be shown once. Activity calls are given as the source filed them.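 Rule for the calls, unless noted: active = normalized viability below 100% at a tested concentration; inactive = the rest.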

The nature of experiment [1]: sensitizers of A549 cells to miR-34 induction, primary screen, imaging, A549 dox-inducible miR-34, nuclei and caspase counts (AID 1347080;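 active = compounds whose cell count with miR-34 switched on is under 0.7 times the count with it off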). The note with it: A549 miR-34 inducible, Hoechst nuclei count, 48 h.
The nature of experiment [2]: survival rescue of mitochondrial mutant cells in low glucose, primary screen, MELAS cybrids, Rieske KO mouse fibroblasts, CellTiter-Glo (AID 1508586;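 active = mean z-score across replicates of 1.96 or higher in either the MELAS or the Rieske mutant cell line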;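 note: z relative to plate mean and SD of compound and empty wells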). For orientation: ATP-based viability assays read luminescence as a measure of living cells.
Experiment [3] is described as follows: viability rescue of complex I mutant cybrids, primary screen, cell-based, galactose medium, ATP luminescence (AID 1645843;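 active = z-score of at least 1.8 in each of two replicates, scored against plate mean and spread of sample wells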;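 note: positive z means more ATP and so rescue of galactose-driven cybrid death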). The note with it: complex I mutant cybrid cells, 72 h, stronger effect = higher value.
Experiment [4] in a line: ovarian cancer cell viability with rucaparib, profiling panel, oncology-focused library, rucaparib conditional (AID 1508598). The note with it: patient-derived ovarian cancer cells, CellTiter-Glo viability, 144 h, stronger effect = lower value.
The nature of experiment [5]: liver-stage malaria parasite growth inhibition, primary screen, cell-based, HepG2, luciferase luminescence, HepG2 viability (AID 624349; in the data active = parasite load remaining mostly below about 12%, no sharp cut-off; inactive = mostly above about 10%;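 note: 100% = mean of DMSO negative control wells on the same plate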). The note with it: P. berghei liver stage in HepG2, luciferase luminescence, concentration not given here; parasite load remaining: stronger effect = lower value; viability: measured here: HepG2 viability without parasites.
The target in experiment [6] is NAD(+) hydrolase SARM1 (Homo sapiens) (UniProt Q6SZW1). The experiment is described as follows: SARM1 TIR NADase inhibitors, cell lysate, NAD-Glo luminescence (AID 1508614;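 active = compound whose remaining NAD level is above about 45 nM, limit read from the data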;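 note: higher remaining NAD means stronger inhibition of SARM1 NADase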). The note with it: SAM-TIR HEK293T lysate NADase, at 1 µM, stronger effect = higher value.
NAD(+) hydrolase SARM1 (Homo sapiens), sequence (Q6SZW1 whole entry, looked up): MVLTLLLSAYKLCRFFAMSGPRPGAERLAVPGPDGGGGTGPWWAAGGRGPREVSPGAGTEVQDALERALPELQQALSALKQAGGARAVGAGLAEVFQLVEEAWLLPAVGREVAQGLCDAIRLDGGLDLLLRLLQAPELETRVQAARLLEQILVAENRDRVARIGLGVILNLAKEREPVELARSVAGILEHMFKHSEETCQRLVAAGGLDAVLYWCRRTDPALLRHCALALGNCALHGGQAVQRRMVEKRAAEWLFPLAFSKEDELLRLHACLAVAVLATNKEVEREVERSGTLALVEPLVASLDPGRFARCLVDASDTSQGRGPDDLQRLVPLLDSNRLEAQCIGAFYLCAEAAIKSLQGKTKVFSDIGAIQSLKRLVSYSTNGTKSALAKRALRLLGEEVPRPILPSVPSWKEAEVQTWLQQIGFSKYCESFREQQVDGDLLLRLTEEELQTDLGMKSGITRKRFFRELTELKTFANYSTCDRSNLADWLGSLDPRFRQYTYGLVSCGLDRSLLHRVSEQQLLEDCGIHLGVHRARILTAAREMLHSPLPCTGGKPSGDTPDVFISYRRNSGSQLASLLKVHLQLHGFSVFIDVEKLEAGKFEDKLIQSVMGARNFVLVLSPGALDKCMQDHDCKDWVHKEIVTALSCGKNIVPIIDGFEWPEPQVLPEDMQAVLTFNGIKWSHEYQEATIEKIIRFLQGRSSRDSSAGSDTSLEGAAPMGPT
Where [7] appears, read: stronger effect = lower value, cell number ratio, induced over uninduced.
The mark [8] stands for this setting: measured here: relative caspase fold change +Dox/-Dox.
Where [9] appears, read: measured here: total cells with miR-34 induction, stronger effect = lower value.
Setting [10] is: measured here: total cells without miR-34 induction.
Where [11] appears, read: MELAS cybrid survival, CellTiter-Glo 48 h, stronger effect = higher value.
[12] abbreviates: Rieske KO mouse fibroblast survival, CellTiter-Glo 72 h.

As to `CN(CCc1ccccn1)C(=O)c1ccc2sc(N)nc2c1`, the fold change in experiment [1] (setting [7]) is 0.88 (inactive); in experiment [1] (setting [8]) it was 0.927. Further, the results for the cell count in experiment [1] (setting [9]) and in experiment [1] (setting [10]) were 8380 and 9520, respectively. The z-score was 0.048 (inactive) in experiment [2] (setting [11]), -0.377 in experiment [2] (setting [12]) and -0.435 (inactive) in experiment [3].
Turning to `Cc1ccc(NC(=O)c2ccc(CN3CCN(C)CC3)cc2)cc1Nc1nc(-c2cccnc2)cs1`, the fold change in experiment [1] (setting [7]) was 0.856 (inactive); in experiment [1] (setting [8]) it was 1.16. For the same molecule, the cell count in experiment [1] (setting [9]) came out at 5500; in experiment [1] (setting [10]) it was 6420. Moreover, the z-score in experiment [2] (setting [11]) is -0.618 (inactive); in experiment [2] (setting [12]), 0.938. Also, the viability in experiment [4] (at 0.000305 µM, OCI-C5x cells, with rucaparib 10 µM, 100% = cells with rucaparib alone) is 103% (inactive); in experiment [4] (at 0.000305 µM, OCI-C5x cells, without rucaparib) it was 124% (inactive); in experiment [4] (at 0.000305 µM, OCI-P5x cells, with rucaparib 20 µM, 100% = cells with rucaparib alone) it was 105% (inactive); in experiment [4] (at 0.000305 µM, OCI-P5x cells, without rucaparib), 93.4% (active); in experiment [4] (at 0.00122 µM, OCI-C5x cells, with rucaparib 10 µM, 100% = cells with rucaparib alone), 105% (inactive); in experiment [4] (at 0.00122 µM, OCI-C5x cells, without rucaparib), 120% (inactive). For the same molecule, the viability in experiment [4] (at 0.00122 µM, OCI-P5x cells, with rucaparib 20 µM, 100% = cells with rucaparib alone) was 109% (inactive); in experiment [4] (at 0.00122 µM, OCI-P5x cells, without rucaparib), 96.2% (active); in experiment [4] (at 0.00488 µM, OCI-C5x cells, with rucaparib 10 µM, 100% = cells with rucaparib alone), 112% (inactive); in experiment [4] (at 0.00488 µM, OCI-C5x cells, without rucaparib), 129% (inactive); in experiment [4] (at 0.00488 µM, OCI-P5x cells, with rucaparib 20 µM, 100% = cells with rucaparib alone), 102% (inactive); in experiment [4] (at 0.00488 µM, OCI-P5x cells, without rucaparib), 92.7% (active). Besides, the viability in experiment [4] (at 0.0195 µM, OCI-C5x cells, with rucaparib 10 µM, 100% = cells with rucaparib alone) is 109% (inactive); in experiment [4] (at 0.0195 µM, OCI-C5x cells, without rucaparib), 124% (inactive); in experiment [4] (at 0.0195 µM, OCI-P5x cells, with rucaparib 20 µM, 100% = cells with rucaparib alone), 99.3% (active); in experiment [4] (at 0.0195 µM, OCI-P5x cells, without rucaparib) it was 85.4% (active); in experiment [4] (at 0.0781 µM, OCI-C5x cells, with rucaparib 10 µM, 100% = cells with rucaparib alone) it was 100% (inactive); in experiment [4] (at 0.0781 µM, OCI-C5x cells, without rucaparib), 123% (inactive). Moreover, the viability in experiment [4] (at 0.0781 µM, OCI-P5x cells, with rucaparib 20 µM, 100% = cells with rucaparib alone) was 97% (active); in experiment [4] (at 0.0781 µM, OCI-P5x cells, without rucaparib), 92.9% (active); in experiment [4] (at 0.313 µM, OCI-C5x cells, with rucaparib 10 µM, 100% = cells with rucaparib alone), 113% (inactive); in experiment [4] (at 0.313 µM, OCI-C5x cells, without rucaparib), 124% (inactive); in experiment [4] (at 0.313 µM, OCI-P5x cells, with rucaparib 20 µM, 100% = cells with rucaparib alone), 102% (inactive); in experiment [4] (at 0.313 µM, OCI-P5x cells, without rucaparib) it was 84.1% (active). Moreover, the viability was 106% (inactive) in experiment [4] (at 1.25 µM, OCI-C5x cells, with rucaparib 10 µM, 100% = cells with rucaparib alone); 130% (inactive) in experiment [4] (at 1.25 µM, OCI-C5x cells, without rucaparib); 91.9% (active) in experiment [4] (at 1.25 µM, OCI-P5x cells, with rucaparib 20 µM, 100% = cells with rucaparib alone); 87.9% (active) in experiment [4] (at 1.25 µM, OCI-P5x cells, without rucaparib); 129% (inactive) in experiment [4] (at 5 µM, OCI-C5x cells, with rucaparib 10 µM, 100% = cells with rucaparib alone); 138% (inactive) in experiment [4] (at 5 µM, OCI-C5x cells, without rucaparib). Besides, the viability in experiment [4] (at 5 µM, OCI-P5x cells, with rucaparib 20 µM, 100% = cells with rucaparib alone) is 84.2% (active); in experiment [4] (at 5 µM, OCI-P5x cells, without rucaparib), 82% (active).
Take `O=C1CN(c2ncnc3sccc23)CCN1C1CCCC1`: the fold change in experiment [1] (setting [7]) is 0.857 (inactive); in experiment [1] (setting [8]) it was 1.28. Moreover, the figures for the cell count in experiment [1] (setting [9]) and in experiment [1] (setting [10]) were 8070 and 9410, respectively. The z-score is -1.24 (inactive) in experiment [2] (setting [11]), -0.154 in experiment [2] (setting [12]) and 1.98 (inactive) in experiment [3].
For `CC(C)[N+]1(C)[C@@H]2CC[C@H]1CC(OC(=O)C(CO)c1ccccc1)C2` (some centres not stated), the parasite load remaining in experiment [5] is 74.8% (inactive). The viability in experiment [5] is 106%. Besides, the fold change in experiment [1] (setting [7]) is 0.879 (inactive); in experiment [1] (setting [8]) it was 1.21. Further, the values for the cell count in experiment [1] (setting [9]) and in experiment [1] (setting [10]) were 10100 and 11500, respectively. Moreover, the z-score in experiment [2] (setting [11]) was -0.791 (inactive); in experiment [2] (setting [12]), -0.158; in experiment [3], 0.555 (inactive). Moreover, in experiment [6], the remaining NAD is 10 nM (inactive).
For `CN1CCN(c2ncnc3sccc23)CC1=O`, the figures for the fold change in experiment [1] (setting [7]) and in experiment [1] (setting [8]) were 0.928 (inactive) and 1.32, respectively. The cell count in experiment [1] (setting [9]) was found to be 9620; in experiment [1] (setting [10]), 10400. The z-score in experiment [2] (setting [11]) is -0.0885 (inactive); in experiment [2] (setting [12]) it was -0.276; in experiment [3] it was -0.54 (inactive).
As for `O=C(O)CNC(=O)NC1CCCCC1`, the fold change in experiment [1] (setting [7]) is 0.908 (inactive); in experiment [1] (setting [8]), 0.307. The cell count in experiment [1] (setting [9]) worked out at 9060; in experiment [1] (setting [10]) it was 9970. Besides, the z-score in experiment [2] (setting [11]) was 0.384 (inactive); in experiment [2] (setting [12]), -0.24; in experiment [3], 0.34 (inactive).
For the molecule `CC(C)(O/N=C(\C(=O)N[C@@H]1C(=O)N2C(C(=O)[O-])=C(C[n+]3ccccc3)CS[C@H]12)c1csc(N)n1)C(=O)O`, in experiment [5], the parasite load remaining was 53.2% (inactive) and 19.3% (inactive). Besides, the viability in experiment [5] is 114% and 70%. In addition, the fold change in experiment [1] (setting [7]) was 0.844 (inactive) and 0.909 (inactive); in experiment [1] (setting [8]), 1.51 and 1.02. For the same molecule, the cell count in experiment [1] (setting [9]) was 8430 and 9490; in experiment [1] (setting [10]), 9990 and 10400. For the same molecule, the z-score in experiment [2] (setting [11]) is -0.0556 (inactive) and 0.494 (inactive); in experiment [2] (setting [12]), -0.289 and -0.00761; in experiment [3], 0.025 (inactive). For the same molecule, the remaining NAD in experiment [6] is 10 nM (inactive).
On to `CCOC(=O)O[C@]1(C(=O)COC(=O)CC)CC[C@H]2[C@@H]3CCC4=CC(=O)C=C[C@]4(C)[C@H]3[C@@H](O)C[C@@]21C`, for which the parasite load remaining in experiment [5] is 80.7% (inactive). For the same molecule, the viability in experiment [5] came out at 80.3%. In addition, the fold change was 0.839 (inactive) in experiment [1] (setting [7]) and 0.816 in experiment [1] (setting [8]). Besides, the figures for the cell count in experiment [1] (setting [9]) and in experiment [1] (setting [10]) were 5980 and 7130, respectively. Also, the z-score was -0.565 (inactive) in experiment [2] (setting [11]) and 0.21 in experiment [2] (setting [12]). The remaining NAD in experiment [6] was 10 nM (inactive).
Regarding `Cn1nc(-c2cccnc2)c2[nH]c(-c3ccc4c(c3)OCCO4)nc21`, the fold change in experiment [1] (setting [7]) is 0.86 (inactive); in experiment [1] (setting [8]), 1.08. The results for the cell count in experiment [1] (setting [9]) and in experiment [1] (setting [10]) were 5270 and 6130, respectively. In addition, the z-score in experiment [2] (setting [11]) was 12.6 (active); in experiment [2] (setting [12]), 3.9; in experiment [3] it was 4.01 (active).
In the case of `COc1ncccc1C(=O)N1CCOc2ccccc21`, the results for the fold change in experiment [1] (setting [7]) and in experiment [1] (setting [8]) were 1 (inactive) and 1.28, respectively. Also, the cell count in experiment [1] (setting [9]) stood at 8450; in experiment [1] (setting [10]) it was 8420. For the same molecule, the z-score in experiment [2] (setting [11]) is 0.0792 (inactive); in experiment [2] (setting [12]), -0.0817; in experiment [3], -0.395 (inactive).
As to `CC(C)n1ncc(NC(=O)Cn2ccc(-c3ccc(C(F)(F)F)cc3)n2)n1`, the fold change in experiment [1] (setting [7]) is 0.965 (inactive); in experiment [1] (setting [8]), 1.03. Besides, the cell count in experiment [1] (setting [9]) turned out to be 5250; in experiment [1] (setting [10]) it was 5440. Moreover, the z-score in experiment [2] (setting [11]) was 1.15 (inactive); in experiment [2] (setting [12]), -0.0246; in experiment [3], 0.42 (inactive).
As to `N#Cc1ccc2[nH]cc(CCCCN3CCN(c4ccc5oc(C(N)=O)cc5c4)CC3)c2c1`, the figures for the fold change in experiment [1] (setting [7]) and in experiment [1] (setting [8]) were 0.968 (inactive) and 0.515, respectively. For the same molecule, the cell count in experiment [1] (setting [9]) turned out to be 6440; in experiment [1] (setting [10]), 6650. Moreover, the z-score in experiment [2] (setting [11]) was -0.594 (inactive); in experiment [2] (setting [12]), -0.181. In experiment [6], the remaining NAD is 10 nM (inactive).
Turning to `CO[C@@]1(NC(=O)C2SC(=C(C(N)=O)C(=O)O)S2)C(=O)N2C(C(=O)O)=C(CSc3nnnn3C)CS[C@@H]21` (some centres not stated), the parasite load remaining in experiment [5] was 165% (inactive) and 73.4% (inactive). In experiment [5], the viability is 107% and 73.9%. Further, the fold change in experiment [1] (setting [7]) was 0.873 (inactive); in experiment [1] (setting [8]) it was 1.71. In addition, the figures for the cell count in experiment [1] (setting [9]) and in experiment [1] (setting [10]) were 8700 and 9980, respectively. Also, the z-score in experiment [2] (setting [11]) was -0.492 (inactive); in experiment [2] (setting [12]), -0.132. In addition, the remaining NAD in experiment [6] was 10 nM (inactive).

In general, viability refers to a read-out of living cells in per cent, often relative to untreated cells.
